Data on 40 compounds can be found in PubChem BioAssay (NCI).

The structures appear in SMILES notation. Values joined by “and” are separate entries in the source; they are usually repeats but may differ in a detail not shown here. Identical values can stand only once. The panel holds about 83,000 compounds, 20% with a hit somewhere; the sample as a whole holds those more often.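 The test compound was applied at a single concentration to cells in 96-well plates for 48 hours, and percent growth was recorded.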 Active and inactive are the calls of the source.

For this assay, the system named is MDA-MB-468 breast. In words: NCI-60 one-dose screen, 48 h (100 = growth as untreated, 0 = no growth, -100 = all killed). Conditions: 10 µM unless noted. How it is done:
Growth inhibition of the MDA-MB-468 human Breast tumor cell line is measured as a screen for anti-cancer activity. Cells are grown in 96 well plates and exposed to the test compound for 48 hours. Compounds are tested at a single concentration, which is 10^-5 M for most compounds. The reported endpoint is percent growth (GI% or GIPRCNT), where numbers from 0 - 100% represent growth inhibition, and numbers from -100% - 0 represent cell death. For example, a value of 40 represents 60% growth inhibition. A value of 0 means no net growth occurred over the course of the experiment. A value of -40 indicates 40% of cells at the beginning of the experiment died by the end of the experiment. A value of -100 means all cells are dead at the end of the experiment.
NCI-60 Human Tumor Cell Lines Screen was performed using the standard one-dose NCI protocol, which is described in more detail at https://dtp.cancer.gov/discovery_development/nci-60/default.htm.
Compounds with GIPRCNT values below 10 were considered active. Activity score was based on GIPRCNT using the following formula: […]
Score is 0 for GIPRCNT values of 100 or above, 50 for GIPRCNT values of 0, and 100 for GIPRCNT values of -100.
For the compound `CCCCCCCCCCCCOc1ccc(C(=O)Oc2ccc(CSP3(=O)OCC4OC(n5cnc6c(N)ncnc65)C(F)C4OP(=O)(O)OCC4OC(n5ccc(=O)[nH]c5=O)C(F)C4O3)cc2)cc1` (stereo not given), the growth is 108% (inactive). The result for `CC(CO)NC1CCCCC1` (stereo not given) reads 107% (inactive). With `c1ccc(-c2ccc3ccccc3[o+]2)cc1`, the growth was 94% (inactive). As to `CC[C@H](C)[C@H](NC(=O)[C@H]1CCCCN1C)C(=O)N(C)[C@H](C[C@@H](OC(C)=O)c1cccc(C(=O)N[C@@H](Cc2ccccc2)C[C@H](C)C(=O)OC)n1)C(C)C`, the growth is 40.9% (inactive). The result for `Cc1cc(N(CCCl)CCCl)ccc1/C=N\NC(=O)c1cccnc1` reads -30.4% (active) and -38.6% (active). The result for `C[C@@H]1C/C=C\C(=O)O[C@H](/C=C/C#C/C=C/C(C)(C)[C@@H](O)c2cccc(O)c2Br)[C@@H](C)/C=C/[C@H](C)C[C@H](OC(N)=O)C1` reads 33.6% (inactive); that for `Cc1ccc(P(=O)(O)O)cc1`, 88.3% (inactive). The result for `COc1cccc2c1c(C(=O)C(=O)Nc1ccn[nH]1)cn2Cc1ccc(F)cc1` reads 43.3% (inactive); that for `O=[N+]([O-])c1ccc(Br)c([N+](=O)[O-])c1`, 34% (inactive). Take `CC[C@]12C=CCN3CC[C@@]4(c5ccc(OC)cc5N(C)[C@H]4[C@@](O)(C(=O)OC)[C@@H]1OC(=O)CCCC[P+](C1CCCCC1)(C1CCCCC1)C1CCCCC1)[C@@H]32`: the growth was -79% (active). Take `Cc1ccc(C[As+](c2ccccc2)(c2ccccc2)c2ccccc2)cc1`: the growth is -24.3% (active).

With `Clc1ccc(COC(Cn2ccnc2)c2ccc(Cl)cc2Cl)c(Cl)c1` (stereo not given), the growth is 33.3% (inactive).

Take `ClCCN(CCCl)c1ccc(-n2cnc3c(Cl)ncnc32)cc1`: the growth is -43.5% (active).

In the case of `CC[C@@H]1[C@@H](C)O[C@@](O)([C@@H](C)[C@H](O)[C@H](C)[C@H]2OC(=O)/C=C/C=C/[C@H](C)[C@@H]([C@@H](C)[C@@H](O)[C@H](C)[C@@]3(O)C[C@@H](O[C@H]4C[C@@H](O)[C@H](O)C(C)O4)[C@H](CC)[C@@H](C)O3)OC(=O)/C=C/C=C/[C@@H]2C)C[C@H]1O[C@@H]1C[C@@H](O)[C@H](O)C(C)O1` (stereo not given in full), the growth was -83.6% (active). The result for `COc1ccc(/C=C\c2cc(OC)c(OC)c(OC)c2)c(NS(=O)(=O)c2ccc(Cl)cc2)c1O` reads 9.56% (active); that for `N#CC(C#N)=Cc1cccc(F)c1`, 109% (inactive).

In the case of `CC1=C(CCC=O)C2=C(C)C3(CC3)[C@@](C)(O)C(=O)C2=C1`, the growth was -86.5% (active). Take `CC(=O)[C@H]1CC[C@H]2[C@@H]3CC[C@H]4C[C@H](N)CC[C@]4(C)[C@H]3CC[C@]12C`: the growth was 64.1% (inactive). To `c1ccc(Nc2nc(-c3ccccc3)c[se]2)cc1` belongs 49.8% (inactive); to `Cn1cc(-c2csc(-c3cn(CCN4CCOCC4)c4ccccc34)n2)c2cccnc21`, 63.3% (inactive). Turning to `Cc1cc(NC(=O)CCc2ccc(N3C(N)=NC(N)=NC3(C)C)cc2)ccc1S(=O)(=O)F`, the growth is 32.4% (inactive). The result for `C[C@@]1(CCCCCCCCCc2ccc(O)cc2)C[C@]2(C)OC(=O)C[C@@H]2OO1` reads 64.8% (inactive); that for `CC[C@H](C)[C@H](NC(=O)Nc1ccccc1)C(=O)N(C)[C@H](C[C@@H](OC(C)=O)c1nc(C(=O)N[C@@H](Cc2ccccc2)C[C@H](C)C(=O)OC)cs1)C(C)C`, -1.4% (active); that for `N#Cc1nc(-c2ccccc2)oc1N1CCC(S(=O)(=O)F)CC1`, 110% (inactive).

In the case of `CC(=O)OCC1O[C@@H]([S-])C(OC(C)=O)[C@H](OC(C)=O)[C@@H]1OC(C)=O.[Au+].c1ccc(CN2[CH-]N(Cc3ccccc3)C(c3ccccc3)=C2c2ccccc2)cc1`, the growth was -61.7% (active). On to `CCC(C)[C@H]1O[C@]2(C=C[C@@H]1C)C[C@@H]1C[C@@H](C/C=C(\C)[C@@H](OC3C[C@H](OC)C(O[C@H]4C[C@H](OC)[C@@H](O)[C@H](C)O4)[C@H](C)O3)[C@@H](C)/C=C/C=C3\CO[C@@H]4[C@H](O)C(C)=C[C@@H](C(=O)O1)[C@]34O)O2` (stereo not given in full), for which the growth is -12.7% (active). Regarding `CCC[CH2][Sn]([CH2]CCC)([CH2]CCC)[O]C(=O)c1ccc(Cl)cc1Cl`, the growth was -80.7% (active). The result for `C[CH2][Pb]([CH2]C)([CH2]C)[O]C(=O)COC` reads -49.3% (active). To `O=C(Nc1ccc(Br)cc1)c1cc(Br)cc(Br)c1O` belongs -23.3% (active); to `Cn1cc(-c2csc(-c3cn(CCCCN4CCCCC4)c4ccc(F)cc34)n2)c2cccnc21`, 93.3% (inactive); to `CC(=O)O[C@H](C[C@H](C(C)C)N(C)C(=O)[C@@H](NC(=O)[C@H]1CCCCN1C)C(C)C)c1nc(C(=O)N[C@@H](Cc2ccccc2)C[C@H](C)C(=O)O)c(C(C)C)s1`, 19.8% (inactive).

With `CCC1(NC(=O)c2cc(F)c(F)c(F)c2F)C(=O)NC(=O)N(C(C)C)C1=O` (stereo not given), the growth is 95.2% (inactive).

For the compound `COC(=O)[C@H](Cc1c[nH]c2ccccc12)NC(=O)[C@@H](OC)[C@@H]1Cc2cc3cc(OC4CC(OC5CC(O)C(O)C(C)O5)C(O)C(C)O4)c(C)c(O)c3c(O)c2C(=O)[C@H]1OC1CC(OC2CC(OC3CC(C)(O)C(O)C(C)O3)C(O)C(C)O2)C(O)C(C)O1` (stereo not given in full), the growth was -48.8% (active). For `N#CC(C#N)=Cc1ccc2ccccc2c1`, the growth was 105% (inactive). As to `C[C@]12CC[C@H]3[C@@H](CCC4=CC(=O)CC[C@@H]43)[C@@H]1CC[C@@H]2OC(=O)N(CCCl)N=O`, the growth was -22.1% (active). Regarding `[Cl][Hg][n]1c(-c2ccco2)nc2ccccc21`, the growth was 94.4% (inactive). Turning to `COc1ccc(NC([Se])=NC23CC4CC(CC(C4)C2)C3)cc1`, the growth is -15.6% (active). As to `CC(=O)O[C@@H]1CC[C@]2(C)[C@H]3CC[C@]4(C)C(=O)CC[C@H]4[C@@H]3C[C@@H]3SC(N)=N[C@@]32C1`, the growth is 29.6% (inactive). `CO[C@H]1CC[C@@]2(C)C(=CC[C@@H]3[C@@H]2CC[C@]2(C)C(=O)C(=O)C[C@@H]32)C1`: the growth is 102% (inactive). The result for `O=C(CBr)Nc1ccc(Cl)cc1` reads 92.8% (inactive).
